# Several values for one entry are separate records, joined by “and”; a condition that tells them apart may be missing. Equal values may be shown once. The whole screen tested about 5,500 compounds, of which about 2,000 (36%) were called active. About 18% were inconclusive and are not listed. Some of the results follow. A number with no mark means an inactive call. Cut-off read from the data, not from the text of the source: active = normalized growth mostly below about 0.91 (no sharp cut-off); inconclusive = no clear call, values can overlap the other calls; inactive = mostly above about 0.92.
# Test: chemical genetic growth profiling, strain panel (AID 1159580);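 note: tested at 20 µM; growth read once vehicle control cultures reached saturation at 30 °C; 1 = growth at the plate median or of vehicle wells; lower values mean less growth of the strain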
# Conditions: growth OD
smiles,measurement,setting,value
COc1ccc2cc([C@H](C)C(=O)O)ccc2c1,normalized growth,"S. cerevisiae deletion strains, locus YJR075W, strain HOC1, hits give low values",1.01 and 0.988
same,normalized growth,"S. cerevisiae deletion strains, locus YKL009W, strain mrt4, hits give low values",0.916
same,normalized growth,"S. cerevisiae deletion strains, locus YKL068W, hits give low values",0.983
same,normalized growth,"S. cerevisiae deletion strains, locus YKL085W, strain MDH1 (second series), hits give low values",0.977
same,normalized growth,"S. cerevisiae deletion strains, locus YKL085W, strain MDH1, hits give low values",0.977
same,normalized growth,"S. cerevisiae deletion strains, locus YKL160W, strain elf1, hits give low values",0.988
same,normalized growth,"S. cerevisiae deletion strains, locus YKL190W, strain CNB1, hits give low values",1
same,normalized growth,"S. cerevisiae deletion strains, locus YKR001C, strain vps1, hits give low values",0.943
same,normalized growth,"S. cerevisiae deletion strains, locus YKR026C, strain gcn3, hits give low values",0.983
same,normalized growth,"S. cerevisiae deletion strains, locus YKR091W, strain srl3, hits give low values",0.982
same,normalized growth,"S. cerevisiae deletion strains, locus YLL001W, strain dnm1, hits give low values",0.982
same,normalized growth,"S. cerevisiae deletion strains, locus YLL026W, hits give low values",0.997
same,normalized growth,"S. cerevisiae deletion strains, locus YLL041C, strain sdh2, hits give low values",0.971
same,normalized growth,"S. cerevisiae deletion strains, locus YLR027C, strain aat2, hits give low values",0.971
same,normalized growth,"S. cerevisiae deletion strains, locus YLR039C, strain RIC1, hits give low values",0.929
same,normalized growth,"S. cerevisiae deletion strains, locus YLR058C, strain SHM2, hits give low values",1.01
same,normalized growth,"S. cerevisiae deletion strains, locus YLR102C, strain apc9, hits give low values",0.986
same,normalized growth,"S. cerevisiae deletion strains, locus YLR113W, strain HOG1, hits give low values",0.757 (active)
same,normalized growth,"S. cerevisiae deletion strains, locus YLR221C, strain rsa3, hits give low values",0.993
same,normalized growth,"S. cerevisiae deletion strains, locus YLR258W, strain gsy2, hits give low values",0.982
same,normalized growth,"S. cerevisiae deletion strains, locus YLR262C, strain YPT6 (second series), hits give low values",0.944
same,normalized growth,"S. cerevisiae deletion strains, locus YLR262C, strain YPT6, hits give low values",0.903
same,normalized growth,"S. cerevisiae deletion strains, locus YLR268W, strain sec22, hits give low values",1.05
same,normalized growth,"S. cerevisiae deletion strains, locus YLR320W, strain mms22, hits give low values",0.955
same,normalized growth,"S. cerevisiae deletion strains, locus YLR330W, strain CHS5, hits give low values",0.997
same,normalized growth,"S. cerevisiae deletion strains, locus YLR342W, strain FKS1 (second series), hits give low values",0.98
same,normalized growth,"S. cerevisiae deletion strains, locus YLR342W, strain FKS1, hits give low values",0.967
same,normalized growth,"S. cerevisiae deletion strains, locus YLR357W, strain rsc2, hits give low values",0.963
same,normalized growth,"S. cerevisiae deletion strains, locus YLR370C, strain arc18, hits give low values",0.971
same,normalized growth,"S. cerevisiae deletion strains, locus YLR371W, strain rom2, hits give low values",0.989
same,normalized growth,"S. cerevisiae deletion strains, locus YLR384C, strain iki3, hits give low values",0.976
same,normalized growth,"S. cerevisiae deletion strains, locus YLR418C, strain cdc73, hits give low values",0.971
same,normalized growth,"S. cerevisiae deletion strains, locus YML016C, strain PPZ1, hits give low values",1
same,normalized growth,"S. cerevisiae deletion strains, locus YML032C, strain rad52, hits give low values",1
same,normalized growth,"S. cerevisiae deletion strains, locus YML120C, strain ndi1, hits give low values",0.99
same,normalized growth,"S. cerevisiae deletion strains, locus YML124C, strain tub3, hits give low values",0.992
same,normalized growth,"S. cerevisiae deletion strains, locus YMR058W, strain fet3, hits give low values",0.969
same,normalized growth,"S. cerevisiae deletion strains, locus YMR078C, strain ctf18, hits give low values",0.977
same,normalized growth,"S. cerevisiae deletion strains, locus YMR125W, strain sto1, hits give low values",0.972
same,normalized growth,"S. cerevisiae deletion strains, locus YMR129W, hits give low values",0.96
same,normalized growth,"S. cerevisiae deletion strains, locus YMR205C, strain PFK2, hits give low values",0.974
same,normalized growth,"S. cerevisiae deletion strains, locus YMR223W, strain ubp8, hits give low values",0.963
same,normalized growth,"S. cerevisiae deletion strains, locus YMR231W, strain pep5, hits give low values",0.987
same,normalized growth,"S. cerevisiae deletion strains, locus YMR263W, strain SAP30, hits give low values",1.01 and 0.996
same,normalized growth,"S. cerevisiae deletion strains, locus YMR307W, strain GAS1, hits give low values",0.955
same,normalized growth,"S. cerevisiae deletion strains, locus YNL067W, strain RPL9B, hits give low values",1.02
same,normalized growth,"S. cerevisiae deletion strains, locus YNL071W, strain lat1, hits give low values",0.96
same,normalized growth,"S. cerevisiae deletion strains, locus YNL128W, strain TEP1, hits give low values",0.996 and 0.976
same,normalized growth,"S. cerevisiae deletion strains, locus YNL153C, strain GIM3, hits give low values",1.02 and 1.01
same,normalized growth,"S. cerevisiae deletion strains, locus YNL175C, strain NOP13, hits give low values",0.964
same,normalized growth,"S. cerevisiae deletion strains, locus YNL183C, strain NPR1, hits give low values",0.88
same,normalized growth,"S. cerevisiae deletion strains, locus YNL197C, strain WHI3, hits give low values",0.963
same,normalized growth,"S. cerevisiae deletion strains, locus YNL209W, strain ssb2, hits give low values",0.978
same,normalized growth,"S. cerevisiae deletion strains, locus YNL224C, strain SQS1, hits give low values",0.978
same,normalized growth,"S. cerevisiae deletion strains, locus YNL233W, strain BNI4, hits give low values",1.02
same,normalized growth,"S. cerevisiae deletion strains, locus YNL248C, strain rpa49, hits give low values",0.977
same,normalized growth,"S. cerevisiae deletion strains, locus YNL250W, strain rad50, hits give low values",0.928
same,normalized growth,"S. cerevisiae deletion strains, locus YNL271C, strain bni1, hits give low values",0.938
same,normalized growth,"S. cerevisiae deletion strains, locus YNL298W, strain CLA4, hits give low values",0.848 (active)
same,normalized growth,"S. cerevisiae deletion strains, locus YNL307C, strain MCK1, hits give low values",0.98
same,normalized growth,"S. cerevisiae deletion strains, locus YNL322C, strain KRE1 (second series), hits give low values",0.938
same,normalized growth,"S. cerevisiae deletion strains, locus YNL322C, strain KRE1, hits give low values",1.01 and 0.995
same,normalized growth,"S. cerevisiae deletion strains, locus YNR049C, strain mso1, hits give low values",0.972
same,normalized growth,"S. cerevisiae deletion strains, locus YNR052C, strain pop2, hits give low values",0.969
same,normalized growth,"S. cerevisiae deletion strains, locus YOL006C, strain TOP1, hits give low values",1.06
same,normalized growth,"S. cerevisiae deletion strains, locus YOL012C, strain htz1",1.17
same,normalized growth,"S. cerevisiae deletion strains, locus YOL147C, strain pex11, hits give low values",0.994
same,normalized growth,"S. cerevisiae deletion strains, locus YOR001W, strain rrp6, hits give low values",0.957
same,normalized growth,"S. cerevisiae deletion strains, locus YOR061W, strain CKA2, hits give low values",1
same,normalized growth,"S. cerevisiae deletion strains, locus YOR069W, strain VPS5, hits give low values",1
same,normalized growth,"S. cerevisiae deletion strains, locus YOR070C, strain gyp1, hits give low values",0.978
same,normalized growth,"S. cerevisiae deletion strains, locus YOR080W, strain dia2, hits give low values",0.976
same,normalized growth,"S. cerevisiae deletion strains, locus YOR083W, strain WHI5 (second series), hits give low values",0.972
same,normalized growth,"S. cerevisiae deletion strains, locus YOR083W, strain WHI5, hits give low values",1.01
same,normalized growth,"S. cerevisiae deletion strains, locus YOR106W, strain vam3, hits give low values",0.978
same,normalized growth,"S. cerevisiae deletion strains, locus YOR136W, strain idh2, hits give low values",0.993
same,normalized growth,"S. cerevisiae deletion strains, locus YOR144C, strain elg1, hits give low values",0.995
same,normalized growth,"S. cerevisiae deletion strains, locus YOR184W, strain ser1, hits give low values",0.958
same,normalized growth,"S. cerevisiae deletion strains, locus YOR231W, strain MKK1, hits give low values",0.898
same,normalized growth,"S. cerevisiae deletion strains, locus YOR265W, strain rbl2, hits give low values",0.994
same,normalized growth,"S. cerevisiae deletion strains, locus YOR270C, strain vph1, hits give low values",0.938
same,normalized growth,"S. cerevisiae deletion strains, locus YOR290C, strain snf2, hits give low values",0.937
same,normalized growth,"S. cerevisiae deletion strains, locus YOR316C, strain cot1, hits give low values",0.999
same,normalized growth,"S. cerevisiae deletion strains, locus YPL051W, strain arl3, hits give low values",0.994
same,normalized growth,"S. cerevisiae deletion strains, locus YPL055C, strain LGE1, hits give low values",0.99 and 0.992
same,normalized growth,"S. cerevisiae deletion strains, locus YPL078C, strain atp4, hits give low values",0.979
same,normalized growth,"S. cerevisiae deletion strains, locus YPL106C, strain sse1, hits give low values",0.994
same,normalized growth,"S. cerevisiae deletion strains, locus YPL240C, strain hsp82, hits give low values",0.993
same,normalized growth,"S. cerevisiae deletion strains, locus YPL241C, strain CIN2, hits give low values",1
same,normalized growth,"S. cerevisiae deletion strains, locus YPL256C, strain CLN2, hits give low values",0.807 (active)
same,normalized growth,"S. cerevisiae deletion strains, locus YPR119W, strain clb2, hits give low values",0.977
same,normalized growth,"S. cerevisiae deletion strains, locus YPR141C, strain kar3, hits give low values",0.961
same,normalized growth,"S. cerevisiae deletion strains, locus YPR163C, strain tif3, hits give low values",0.987
same,normalized growth,"S. cerevisiae deletion strains, locus YPR167C, strain met16, hits give low values",0.986
same,normalized growth,"S. cerevisiae deletion strains, strain wtn01, hits give low values",1.01
same,normalized growth,"S. cerevisiae strains, strain wild type, hits give low values",1
